SMILES strings stand for the structures. In all, about 68,000 compounds went through this assay and about 2,700 (4%) showed an effect of 50% or more. What follows is part of a selection rich in strong results, with near analogues and random picks from the rest.

For the assay, the system named is Plasmodium berghei. Briefly: Screen against P. berghei liver stage (PbLuc), transformed with Luciferase, at 2uM. It counts as functional, HepG2. Conditions: tested at 2 uM.
In the case of `CCc1nnc2n1CCN(C(=O)c1cc3ccccc3[nH]1)C2`, the INHIBITION is on record as -3.06%.

For the compound `COCCN1C[C@@H]2CC[C@H]1CN(Cc1ccc3ccccc3n1)C2`, the INHIBITION is on record as 50.32%.

Regarding `CC(C)N(C)Cc1nnc2n1CCN(Cc1ccncc1)CC2`, the INHIBITION is reported as -2.32%.

`CCN1CCN(CC(O)c2cc(Cl)ccc2Cl)CC1` (stereo not drawn): the INHIBITION stood at -31.79%.

As for `CN(C)CCN1C[C@@H]2CN(S(=O)(=O)c3ccccc3)C[C@@H]2C1=O`, the INHIBITION is on record as 19.16%.

Turning to `Cc1ccccc1-n1c(C)cc(C(=O)N2CCn3c(C)nnc3C2)c1C`, the INHIBITION is reported as -61.5%.

Turning to `CC(C)c1nn(C)c(N(C)C)c1CNCc1ccc2c(c1)OCO2`, the INHIBITION was -41.21%.

In the case of `NC(=O)c1nc2c(s1)CCN(Cc1ccccc1)CC2`, the INHIBITION is listed as -14.74%.

`NC(=O)C1(CCCc2ccccn2)CCCN(CCO)C1` (stereo not drawn): the INHIBITION is -17.3%.

`Cc1ccnc(NC(=O)c2c(C)oc(C)c2C)c1`: the INHIBITION is -18.78%.

For the compound `CCc1nnc2n1CCN(Cc1csc(-c3ccc(C)o3)n1)C2`, the INHIBITION is reported as 58.49%.

For `CC(C)CC(O)C1CCN(C(=O)c2coc(CN3CCOCC3)c2)CC1` (stereo not drawn), the INHIBITION is listed as 13.19%.

In the case of `CN(CCc1ccccn1)Cc1nccn1Cc1ccccc1`, the INHIBITION came out at -9.98%.

Consider `Cc1nn(C)c(C)c1C1CCCN1Cc1nc2ccccc2n1C` (stereo not drawn), for which the INHIBITION stood at 53.11%.

With `Cc1nc(CNC2CCN(Cc3ccccc3)C2)sc1C` (stereo not drawn), the INHIBITION is given as 36.28%.

With `CC(=O)N1Cc2ccccc2C[C@H]1C(=O)N(C)CCc1ccccn1`, the INHIBITION was determined as 8.73%.

Turning to `COCC(=O)N1CCCC2(CCN(c3ccsc3)C2=O)C1` (stereo not drawn), the INHIBITION came out at -68.7%.

For `c1ccc(CN2CCC3(CC2)Nc2ccccc2CO3)cc1`, the INHIBITION is reported as 17.25%.

For `O=C(CSCC1CC1)N1CCCC2(CCC(=O)N(CC3CC3)C2)C1` (stereo not drawn), the INHIBITION worked out at 1.42%.

`Cc1cc(NCc2ccco2)nc2[nH]nc(N)c12`: the INHIBITION was -0.89%.

`OCC(CO)N1CCC(c2nnc(Cn3ccnc3)n2C2CC2)CC1`: the INHIBITION stood at 32.26%.

As for `O=C(N1CCOCC1)N1CCc2[nH]nc(COc3cccc(Cl)c3)c2C1`, the INHIBITION is reported as 5.04%.

Turning to `CN(C)C(=O)[C@H]1C[C@H]2CN(CCc3ccccc3)C[C@@H]1O2`, the INHIBITION was 28.38%.

`CC1CN(Cc2nc(Cc3ccccc3F)no2)CCN1C` (stereo not drawn): the INHIBITION is reported as 17.25%.

With `Fc1ccc2[nH]c(C3CCCN3CCc3ccccn3)nc2c1` (stereo not drawn), the INHIBITION was found to be -55.56%.

With `O=C1CC[C@H]2CN(Cc3cccnc3)CC[C@H]2N1CCc1c[nH]cn1`, the INHIBITION was 50.94%.

As to `CC(=O)N1CCOC(c2cncc(CCC(=O)N(C)C)n2)C1` (stereo not drawn), the INHIBITION came to -26.69%.

`COCC(=O)N1CCC(c2cc3ncccc3c(O)n2)CC1`: the INHIBITION was determined as 19.89%.

`Cc1ccc(CN2CC[C@H]3[C@H]2CCN3S(C)(=O)=O)s1`: the INHIBITION is -25.95%.

For `COc1ccc(CNC(=O)Nc2cccnc2N2CCCC2)cc1O`, the INHIBITION was 24.15%.

For the compound `O=C([C@@H]1COC[C@H]2CN(C3CCOCC3)C[C@H]21)N1CCCCO1`, the INHIBITION stood at 59.77%.

Consider `Cn1ccnc1CN1CCCC(CCCc2ccccn2)(C(N)=O)C1` (stereo not drawn), for which the INHIBITION is -11.32%.

`CC1(C(=O)NCc2cccnc2Oc2ccc(F)cc2F)CCCNC1` (stereo not drawn): the INHIBITION is -20.29%.

Consider `O=C(O)c1ccccc1-c1ccc(CN2CC(c3ccncn3)C2)o1`, for which the INHIBITION came out at -44.74%.

For `N#Cc1c(N)nc2c(c1-c1c[nH]nc1C1CCCCC1)COCC2`, the INHIBITION is -64.94%.

Regarding `O=C(NCCO)Nc1ccc(Cl)cc1-n1cccc1`, the INHIBITION is on record as -12.7%.

For `Cc1cc(CN2CCCC(Cn3cncn3)C2)on1` (stereo not drawn), the INHIBITION is 59.54%.

Regarding `Cc1cc(C)c(CNC(=O)C(C)Oc2ccccc2C#N)c(=O)[nH]1` (stereo not drawn), the INHIBITION is reported as 35.43%.

Regarding `CC(C)c1nccn1CCCNC(=O)c1ccc(-c2cncnc2)nc1`, the INHIBITION is given as 27.84%.

Take `CCN(C)C[C@@H]1CN(S(=O)(=O)c2ccc(C#N)cc2)C[C@@H]1CO`: the INHIBITION came out at 14.82%.

With `COc1ccc(CN(C)C(=O)Cc2c(C)nn(C)c2C)cc1F`, the INHIBITION amounted to 51.31%.

Regarding `O=C1CC(c2ccc(C(=O)O)cc2)c2ncn(-c3cccc(F)c3)c2N1` (stereo not drawn), the INHIBITION was -20.06%.

`N#Cc1ccc(N2CCCC3(CCC(=O)N3CC3CC3)CC2)nc1` (stereo not drawn): the INHIBITION was -16.78%.

As to `CN(C)CCNC(=O)[C@H]1C[C@H]2CN(C(=O)NC3CCCC3)C[C@@H]1O2`, the INHIBITION is listed as 43.87%.

As to `Cc1nc2c(c(NC3CC3)n1)CCN(C(=O)C1(C#N)CC1)CC2`, the INHIBITION was found to be -5.44%.

On to `O=C(c1cc(-c2ccco2)nc2c(Cl)cccc12)N1C[C@H]2CNC[C@H]2C1`, for which the INHIBITION amounted to 35.46%.

Turning to `O=C(CN1CC(c2ccccc2)CC1=O)NCc1cc2n(n1)CCNC2` (stereo not drawn), the INHIBITION was found to be 66.18%.

For the compound `Cc1nnc2ccc(OCCNS(C)(=O)=O)nn12`, the INHIBITION is given as -26.08%.

As for `Cc1ccc(N2CCOC(C)(C(=O)N(C)C)C2)nn1` (stereo not drawn), the INHIBITION is reported as 39.07%.

As for `CO[C@H]1CO[C@@]2(CCCN(C(=O)N3CCCC3)C2)C1`, the INHIBITION was determined as 28.13%.

As to `Cc1ccsc1CN1C[C@@H]2CN(Cc3cccnc3)CCO[C@@H]2C1`, the INHIBITION is 4.26%.

For the compound `Cc1ccsc1CN1CCC(n2cc(C(O)c3ccccc3)nn2)CC1` (stereo not drawn), the INHIBITION is reported as -6.04%.

For the compound `CCC(NC(=O)NCc1nncn1CC)c1ccc(OC)cc1` (stereo not drawn), the INHIBITION turned out to be -53.08%.

With `CCc1sc(C(=O)Nc2cnn(CC(N)=O)c2)cc1C`, the INHIBITION is reported as 2.51%.

Take `O=C(C1CCCC1)N1CCOC(c2nc(-c3ncccn3)no2)C1` (stereo not drawn): the INHIBITION is 22.81%.

For `CN1CCCC[C@@H]2[C@H]1[C@@H](c1ccccc1)CCN2S(=O)(=O)N1CCCC1`, the INHIBITION is reported as 49.9%.

Turning to `O=C([C@@H]1COC[C@H]2CN(C3CCCC3)C[C@H]21)N1CCC(F)CC1`, the INHIBITION was 9.45%.

Regarding `O=C(Cc1ccc2c(c1)CCO2)N1CCCC(n2cccn2)C1` (stereo not drawn), the INHIBITION is recorded as 52.52%.

`CC(C)Oc1ncc(C(=O)N2CCc3ccc(O)cc3C2)cc1Cl`: the INHIBITION was determined as 11.33%.

For the compound `Cc1ccc(-c2nc(CN3CC(n4nc(C)cc4C)C3)no2)cc1`, the INHIBITION is on record as 31.55%.

As to `CCn1ncc2c1CCCC2NCc1ccc2c(c1)CCO2` (stereo not drawn), the INHIBITION worked out at -7.81%.

Turning to `O=C(c1cccn1Cc1cccs1)N1CCC(C(=O)N2CCCC2)CC1`, the INHIBITION is 17.42%.

Regarding `CC1=Nc2c(c(=O)[nH]n2C(C)C)C(c2ccc3c(c2)n(C)c(=O)n3C)S1` (stereo not drawn), the INHIBITION stood at 53.71%.

With `COCCN1CCN(c2cccc(C)n2)Cc2ccc(C)nc21`, the INHIBITION is reported as -21.77%.

With `N#CC1(C(=O)N2CCN(Cc3cscn3)CC2)CCCC1`, the INHIBITION is on record as 34.83%.

On to `CN(C)Cc1cn(-c2ccccc2C(=O)NCC2CCCCN2C)cn1` (stereo not drawn), for which the INHIBITION came out at 87.38%.

As for `CCNC(=O)[C@@H]1CCCN1[C@@H](C(=O)NC)C1CC1`, the INHIBITION is given as 54.01%.

As to `Cc1nn(C)c(Oc2ccc(Cl)cc2)c1CN1CCC(CN)C1` (stereo not drawn), the INHIBITION is reported as 64.9%.

The values above are taken from ChEMBL document CHEMBL4513216, “Probing the Open Global Health Chemical Diversity Library for Multistage-Active Starting Points for Next-Generation Antimalarials” (ACS Infect Dis, 2020).
